# Compound activity: PubChem, National Center for Advancing Translational Sciences (NCATS)
# Most compounds without a hit are left out; they make up all but 19% or so of the library.
# BCR signal inh = qHTS Assay to Find Inhibitors of Chronic Active B-Cell Receptor Signaling | Potency, µM (top dose mostly 46.1 µM), for the others: at the highest dose activity change, negative = inhibition, hits mostly inhibitors | 340,000 compounds, 0.05% hits | ABC-DLBCL IkBa-CBG/CBR reporter, luminescence ratio, 4 h; active = well fitted inhibition curve with a large enough effect in the signal ratio, with a control signal flat, not every such curve was filed as active; inconclusive = small, poorly fitted or top-dose-only effect, or effect the other way, or a change in a side signal; the % refers to the signal ratio;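 also: potency is read from the fitted curve at half-maximal effect; plate controls were basal doxycycline-induced cells for no effect and cells given 10 µM MG132 for full effect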
#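 Doxycycline induced both beetle luciferases in TMD8 lymphoma cells; IKK-driven degradation limits the IkappaBalpha-fused green signal, while red luminescence normalises for cell number and nonspecific effects. Compounds tested up to 46 uM, 4 hrs.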
# MCF10A rerep = A quantitative high throughput screen for small molecules that induce DNA re-replication in MCF 10a normal breast cells. AID 624296, 2012. 350,000 compounds, 2.9% hits. MCF 10A DNA re-replication, Hoechst nuclear intensity, 48 h. Potency, µM (top dose mostly 46.1 µM), for inactives: at the top dose activity, positive = re-replication, actives largely listed as activators; also: potency is read from the fitted curve at half-maximal effect; % of control where 0% means no effect; nearly all actives have a fitted effect of over 50% in size
# DT40 TDP1 no CPT = qHTS for Inhibitors of human tyrosyl-DNA phosphodiesterase 1 (TDP1): qHTS in cells in absence of CPT; Potency, µM (highest dose often 46.2 µM), for the others: top-dose activity change, negative = growth inhibition, hits mostly inhibitors; DT40 Tdp1-/- hTDP1 cells, no CPT, ATP luminescence, 48 h; 420,000 compounds, 15% hits; AID 686978, 2013; also: potency is read from the fitted curve at half-maximal effect; % is scaled to controls: 0 for no effect and ±100 for the full control effect; nearly all actives have a fitted effect of over 55% in size
#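 No-CPT arm: Tdp1-/-;hTDP1 DT40 cells (400/well) plus compounds, incubated ≥48 hr at 37 °C. Readout CellTiter-Glo luminescence.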
# TDP1 cell CPT = qHTS for Inhibitors of human tyrosyl-DNA phosphodiesterase 1 (TDP1): qHTS in cells in presence of CPT. chicken DT40 Tdp1-/-;hTDP1 cells + 20 nM CPT, ATP luminescence, 48 h. Potency, µM (doses to about 46.2 µM), without a hit: at the top dose activity change, negative = growth inhibition, actives largely listed as inhibitors. 420,000 compounds, 12% hits. AID 686979, 2013; also: potency is read from the fitted curve at half-maximal effect; % is scaled to controls: 0 for no effect and ±100 for the full control effect; nearly all actives have a fitted effect of over 55% in size
#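 Chicken DT40 Tdp1-/- cells complemented with human TDP1, 400 cells/well, exposed to compounds plus 20 nM camptothecin for at least 48 h at 37 C; viability read as ATP content by CellTiter-Glo luminescence.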
# IL1B secr inh = qHTS for Inhibitors of Inflammasome Signaling: IL-1-beta AlphaLISA Primary Screen; THP-1 LPS/ATP IL-1B secretion, AlphaLISA, 16 h; stronger effect = lower value; activity change, % at 57.5 µM; 360,000 compounds, 4.7% hits; AID 743279, 2014; in the data active = activity change below about -50%; inconclusive = mostly about -30% to -49%; also: % is scaled to controls: 0 for no effect and ±100 for the full control effect
#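 THP-1 cells pretreated 1 hr with compounds (up to 57.5 uM final), then stimulated with LPS (250 ng/mL final) plus ATP (1.25 mM final); secreted IL-1B measured by AlphaLISA after 16 hr, decreased signal indicating inhibition.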
# SW480 rereplic = A quantitative high throughput screen for small molecules that induce DNA re-replication in SW480 colon adenocarcinoma cells | Potency, µM (doses to about 46.1 µM), for the others: top-dose re-replication activation, most hits filed as activators | AID 624297, 2012 | SW480 DNA re-replication, Hoechst DNA content imaging, 48 h | 340,000 compounds, 1.8% hits; also: potency is read from the fitted curve at half-maximal effect; % of control where 0% means no effect; nearly all actives have a fitted effect of over 55% in size
#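 First, 250 cells per well were seeded. Next, compound or vehicle (23 nL) was pinned in, plates sat 48 hr at 37 C. Finally Hoechst was added for 40 min before fluorescence scanning.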
# Active calls of the source: *; i = inactive; ? = inconclusive; · = not tested or not shown; [ ] = dose if it differs, or a comment. Unless noted, calls follow the shape of the dose curve; as a rule, active = well fitted curve in the direction sought with a large enough effect; inconclusive = small, poorly fitted or top-dose-only effect, or another doubt; inactive = no such curve, though single readings can be large; an effect the other way counts as inactive or inconclusive.
SMILES,BCR signal inh,MCF10A rerep,DT40 TDP1 no CPT,TDP1 cell CPT,IL1B secr inh,SW480 rereplic
CC(C)OC(=O)CSc1nnc(COc2ccc([N+](=O)[O-])cc2)n1C,6%,1%,4%,0%,-98*,-2%
Cc1cc(Nc2ccccc2)nc(N2CCN(C(=O)c3ccc4c(c3)OCO4)CC2)n1,-1%,?,?,?,-5,17%
CCOc1ccc2ccccc2c1/C=N/NC(=O)c1cc(C)[nH]n1,0%,-6%,9%,-4%,?,-31%
O=C(Nc1ccccc1)Nc1ccc(NC(=O)c2ccccc2O)cc1,6%,2%,-13%,-21%,?,20%
CCN(CC(=O)Nc1c(F)cccc1F)C(=O)c1ccc2c(c1)OCCO2,4%,4%,2%,9%,-12,-65%
Cc1sc2ccccc2[n+]1CCC(C)S(=O)(=O)[O-] (configuration not stated),1%,-1%,-1%,-9%,-13,1%[9.22 µM]
COc1ccc(Cl)cc1-c1cc(C(=O)Nc2ccc(C(C)(C)C)cc2)[nH]n1,·,·,15µM*,21µM*,21,·
COc1ccccc1CNC(=O)CCS(=O)(=O)c1ccc(Cl)cc1,-2%,0%,-27%,0%,-5,5%
CCOC(=O)c1noc2ncnc(N3CCN(c4ccccc4OC)CC3)c12,·,·,2.9µM*,4.6µM*,·,·
CCCOc1ccc(F)cc1-c1cc(C(=O)Nc2ccc(OC)cc2C)[nH]n1,·,·,?,?,-26,·
Cc1cc(C)c(C)c(OCCNCc2ccccc2)c1,2%,?,?,?,-93*,-20%
Oc1ccc2ccccc2c1/C=N/n1cnnc1,2%,10%,4%,-3%,21,-28%
Cc1cc(N)n2ncc(-c3cccc(Br)c3)c2n1,?,-2%,-20%,-7%,-25,0%
COc1ccc(/C=C2/CCc3ccccc3C2=O)cc1CN1CCOCC1,-15%,?,16µM*,23µM*,-1,-695%
CNNC(=S)NC1CC2CC1C1C=CCC21 (configuration not stated),-4%,-1%,-7%,-15%,0,-19%
O=S(=O)(c1ccc2nc(Nc3ccc(Br)cc3F)ccc2c1)N1CCCC1,·,·,-22%,-19%,·,·
O=c1c(-c2nc3ccccc3s2)cccn1Cc1ccc(Cl)cc1,?,3.3µM*,-3%,-24%,16,?
CC1CCC(C(C)C)C(=O)/C1=C/c1ccc(N)cc1 (configuration not stated),9%,?,13µM*,15µM*,3,6%
Cc1c(Cl)cccc1NC(=O)c1ncn(-c2ccccc2)n1,·,·,-5%,-17%,·,·
CSCCC(NS(=O)(=O)c1ccccc1F)C(=O)NCc1ccncc1 (configuration not stated),2%,-26%,-5%,-10%,0,-434%
COc1cc(C=NNc2ccccc2)ccc1OC(=O)c1ccccc1,·,·,18µM*,?,0,·
C[C@H](NC(=O)[C@@H]1CCCN1C(=O)[C@@H]1CCCN1C(=O)c1cccc(Cl)c1)c1ccccc1,·,·,-27%,?,6,·
CC1(C)C=Cc2c(ccc3c2OC[C@H](c2ccc(O)cc2O)C3)O1,?,?,?,13µM*,34,-63%
CN1CCN(c2ccc(-c3cccc(NC(=O)COc4ccccc4)c3)nn2)CC1,?,?,21µM*,?,-5,-8%
O=C(CSc1ccc(-c2cccnc2)nn1)Nc1ccccc1C(F)(F)F,4%,-8%,-2%,-24%,i,-6%
SMILES,BCR signal inh,MCF10A rerep,DT40 TDP1 no CPT,TDP1 cell CPT,IL1B secr inh,SW480 rereplic
Cc1cccc(OCCC(=O)Nc2ccc(C)c(S(=O)(=O)N3CCOCC3)c2)c1,-11%,4%,?,?,-15,-1%
CC(Oc1ccccc1Cl)C(=O)N(Cc1cccs1)C1CCS(=O)(=O)C1 (configuration not stated),9%,18%,?,-24%,-17,0%
COCCn1c(C)cc(C(=O)CSc2nc3ccccc3s2)c1C,?,30%,18µM*,13µM*,23,?
N=c1c(C(=O)NCc2ccc3c(c2)OCO3)cc2c(=O)n3ccccc3nc2n1CC1CCCO1 (configuration not stated),13%,?,?,?,1,23µM*
O=C(NC(=S)Nc1cc(Cl)ccc1Cl)c1ccco1,·,·,-8%,0%,16,·
c1ccc(Oc2nc(-c3ccccn3)nc3ccccc23)cc1,?,?,2.1µM*,2.6µM*,?,21µM*
COc1cccc(/C=C2\SC(=S)N(CCC(=O)N3CCCCC3)C2=O)c1,-8%,10µM*,4.1µM*,6.5µM*,0,-2%
O=C(COc1cc2oc(=O)c3c(c2cc1Cl)CCC3)NCC(O)c1ccccc1 (configuration not stated),0%,-12%,?,?,-7,13%
CCOC(=O)N1CCN(C(=O)c2ccc3[nH]c(C)c(C)c3c2)CC1,-6%,14%,-27%,-23%,-6,-15%
Cc1nc(N2CCN(C(=O)c3ccco3)CC2)c2c3c(sc2n1)CCCC3,25%,2%,15µM*,?,-9,-2%
CCN1CCN(C(=O)c2cc3c(=O)n(C)c4ccccc4c3n2C)CC1,11%,25%,-9%,6%,-6,-1%
CCOC(=O)c1c(NC(=O)CCl)sc(CN(C)C)c1-c1ccccc1,?,?,9.2µM*,4.1µM*,-98*,?
Cc1ccc(Nc2c(-c3ccc(C)o3)nc3ncccn23)cc1,10%,6%,-19%,-9%,79,10%
COc1ccccc1-n1c(=O)oc2ccc(Cl)cc2c1=O,?,6.5µM*,16µM*,?,-20,15%
CC(C)NC(=O)c1cc(-c2cccs2)nc2ccccc12,8%,-1%,0%,1%,-8,-36%
O=C(Nc1ccc(NC(=O)C2CC2)cc1)c1cccs1,?,4%,-10%,-25%,?,2%
CSc1ncccc1C(=O)NCC1Cc2cc(F)cc(-c3cncnc3)c2O1 (configuration not stated),·,·,-8%,7%,·,·
